The results in this text go back to PubChem BioAssay (NCI).

Molecules are shown by their SMILES. Compounds without any hit were thinned out: in the full panel of roughly 83,000, 20% have a hit.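 Compound tested at a single concentration for 48 hours in 96-well plates; a percent growth value below 10 was scored as active.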 Active and inactive are the calls of the source.

The test system of the first experiment is UACC-257 melanoma. The experiment is described as follows: NCI-60 one-dose screen, 48 h (100 = growth as untreated, 0 = no growth, -100 = all killed). As to conditions: 10 µM unless noted.
In the case of `O=C(c1cccc(C(=O)c2ccc3c4c(cccc24)C(=O)N(c2ccccc2)C3=O)c1)c1ccc2c3c(cccc13)C(=O)N(c1ccccc1)C2=O`, the growth was 92% (inactive).
Same read-out and setting: the same measure for `Cc1ccc[n+](CCC(N)=O)c1`: 103% (inactive); for `Cc1ccc2nc(N)nnc2c1`: 127% (inactive); for `CCOc1ccncc1[N+](=O)[O-]`: 95.2% (inactive).
For the molecule `Oc1cc(O)c2c(c1)O[C@H](c1ccc(O)c(O)c1)[C@@H](O)C2`, the growth is 101% (inactive).
Regarding `C=CCOc1ccc(Cl)cc1Cl`, the growth is 115% (inactive).
Still for that read-out and setting: the same measure for `CCOC(=O)/C(O)=C(\C=N\C(=S)Nc1ccc(Cl)c(Cl)c1)C(=O)OCC`: 98.6% (inactive).
Still for that read-out and setting: the same measure for `CCOc1ccc(NC(=S)N2CCC(CCCC3CCN(C(=S)Nc4ccc(OCC)cc4)CC3)CC2)cc1`: 83.1% (inactive); for `Clc1ccc(C(SCc2ccccc2)SCc2ccccc2)cc1`: 88.2% (inactive).
Same read-out and setting: the same measure for `CC(=O)C1C(=O)C(=O)N(c2ccc(Cl)c(Cl)c2)C1=O` (configuration not stated): 109% (inactive); for `Cc1cc(Cl)cc(Cc2cc(Cl)cc(C)c2O)c1O`: 8.59% (active); for `c1ccc(Oc2c3ccccc3nc3ccccc23)cc1`: 56.7% (inactive).
On to `O=[N+]([O-])c1ccc2[nH]c(=S)n(/C=C(/c3ccc(Cl)cc3Cl)S(=O)(=O)Cc3ccc(Cl)cc3Cl)c2c1`, for which the growth is 86.5% (inactive).
On the same count and under the same terms, the same measure for `N#C/C(=C\c1ccc(C#N)cc1)C(=O)c1ccccc1`: 97.7% (inactive); for `COc1cc(OC)c(NC(=O)C(Sc2nc(C)cc(C)c2C#N)c2ccccc2)cc1Cl` (configuration not stated): 114% (inactive).
On the same count and under the same terms, the same measure for `O=c1nc(Nc2cccc(Cl)c2)oc2cc(Cl)oc(=O)c12`: 87% (inactive); for `C/C(O)=C(/C=N\C(=S)Nc1ccc(S(=O)(=O)Nc2nccs2)cc1)C(=O)Nc1ccccc1C`: 109% (inactive); for `CC(O)C(F)(F)C(F)(F)C(F)(F)F` (configuration not stated): 107% (inactive).
Consider `CCOP(=O)(NC(c1ccccc1)c1ccccc1)OCC`, for which the growth is 97.8% (inactive).
Regarding `CCCCn1cnc2c(=O)[nH]cnc21`, the growth was 121% (inactive).
On the same count and under the same terms, the same measure for `O=C(NCc1ccccc1)/C(=C/c1ccccc1)NC(=O)c1ccccc1`: 81.1% (inactive); for `O=CNCCc1ccccc1`: 103% (inactive); for `COC1OC(C(COC(C)=O)OC(C)=O)C(OC(C)=O)C(OC(C)=O)C1OC(C)=O` (configuration not stated): 110% (inactive).
Still for that read-out and setting: the same measure for `O=S(Cc1ccccc1)/C(=C/NC(=S)Nc1cc(Cl)ccc1Cl)c1ccccc1` (configuration not stated): 99.5% (inactive); for `Cc1c(Cl)cccc1N=C=S`: 92.7% (inactive).
Still for that read-out and setting: the same measure for `CC(=O)C1C(=O)C(=O)N(c2cccc([N+](=O)[O-])c2)C1=O` (configuration not stated): 97.4% (inactive); for `CCOc1ccc2c(c1)c(C)cc(C)[n+]2CC`: 76% (inactive).
For the molecule `S=CN1CCCCC1`, the growth was 91.8% (inactive).
In the case of `Cc1nc(C)c(C(=O)O)cc1C(=O)O`, the growth was 111% (inactive).
Same read-out and setting: the same measure for `Cc1cc(CC(=O)NCCO)n(CCO)c(=O)c1`: 93% (inactive); for `NC(CSSCC(N)C(=O)O)C(=O)O` (configuration not stated): 5.8% (active).
On the same count and under the same terms, the same measure for `C/C(O)=C(/C=N/C(=S)Nc1ccccc1)C(=O)Nc1ccccc1C`: 91.2% (inactive); for `CC(C)(C)[Si](C)(C)OCC1OC(n2cnc3c(N)ncnc32)CC1OS(C)(=O)=O` (configuration not stated): 94.7% (inactive).
Consider `NNC(=O)N/N=C1\C(=O)N(c2nccs2)C(=O)C(=O)C1c1nc2ccccc2s1` (configuration not stated), for which the growth was 68.9% (inactive).
Same read-out and setting: the same measure for `C(=C\c1ccncc1)/c1ccncc1`: 108% (inactive); for `CC(=O)NCNC(C)=O`: 95.4% (inactive).

A further experiment has as its system M14 melanoma. The description is as above. To be noted: 10 µM unless noted.
In the case of `O=C(c1cccc(C(=O)c2ccc3c4c(cccc24)C(=O)N(c2ccccc2)C3=O)c1)c1ccc2c3c(cccc13)C(=O)N(c1ccccc1)C2=O`, the growth was 99.2% (inactive).
The same measure, in the same setting: the same measure for `Cc1ccc[n+](CCC(N)=O)c1`: 109% (inactive); for `Cc1ccc2nc(N)nnc2c1`: 99.2% (inactive).
The same measure, in the same setting: the same measure for `CCOc1ccncc1[N+](=O)[O-]`: 106% (inactive); for `Oc1cc(O)c2c(c1)O[C@H](c1ccc(O)c(O)c1)[C@@H](O)C2`: 112% (inactive).
Still for that read-out and setting: the same measure for `Cn1c(=O)c2nc3c(=O)n(C)c(=O)n(C)c3nc2n(C)c1=O`: 97% (inactive); for `C=CCOc1ccc(Cl)cc1Cl`: 101% (inactive).
Regarding `CCOC(=O)/C(O)=C(\C=N\C(=S)Nc1ccc(Cl)c(Cl)c1)C(=O)OCC`, the growth is 93.2% (inactive).
The same measure, in the same setting: the same measure for `CCOc1ccc(NC(=S)N2CCC(CCCC3CCN(C(=S)Nc4ccc(OCC)cc4)CC3)CC2)cc1`: 97.9% (inactive); for `CC(=O)C1C(=O)C(=O)N(c2ccc(Cl)c(Cl)c2)C1=O` (configuration not stated): 93.7% (inactive); for `c1ccc(Oc2c3ccccc3nc3ccccc23)cc1`: -13.2% (active).
Same read-out and setting: the same measure for `O=[N+]([O-])c1ccc2[nH]c(=S)n(/C=C(/c3ccc(Cl)cc3Cl)S(=O)(=O)Cc3ccc(Cl)cc3Cl)c2c1`: 93.6% (inactive); for `N#C/C(=C\c1ccc(C#N)cc1)C(=O)c1ccccc1`: 95.7% (inactive).
The same measure, in the same setting: the same measure for `COc1cc(OC)c(NC(=O)C(Sc2nc(C)cc(C)c2C#N)c2ccccc2)cc1Cl` (configuration not stated): 97.1% (inactive); for `O=c1nc(Nc2cccc(Cl)c2)oc2cc(Cl)oc(=O)c12`: 66.2% (inactive); for `C/C(O)=C(/C=N\C(=S)Nc1ccc(S(=O)(=O)Nc2nccs2)cc1)C(=O)Nc1ccccc1C`: 100% (inactive).
As to `CC(O)C(F)(F)C(F)(F)C(F)(F)F` (configuration not stated), the growth was 103% (inactive).
The same measure, in the same setting: the same measure for `CCOP(=O)(NC(c1ccccc1)c1ccccc1)OCC`: 105% (inactive).
With `CC(=O)OCC1OC(n2cnc3c(=S)nc(N)[nH]c32)C(OC(C)=O)C1OC(C)=O` (configuration not stated), the growth is 37.6% (inactive).
On the same count and under the same terms, the same measure for `CCCCn1cnc2c(=O)[nH]cnc21`: 103% (inactive); for `O=C(NCc1ccccc1)/C(=C/c1ccccc1)NC(=O)c1ccccc1`: 101% (inactive); for `O=CNCCc1ccccc1`: 102% (inactive).
Take `COC1OC(C(COC(C)=O)OC(C)=O)C(OC(C)=O)C(OC(C)=O)C1OC(C)=O` (configuration not stated): the growth was 106% (inactive).
Turning to `O=S(Cc1ccccc1)/C(=C/NC(=S)Nc1cc(Cl)ccc1Cl)c1ccccc1` (configuration not stated), the growth was 96.8% (inactive).
Same read-out and setting: the same measure for `Cc1c(Cl)cccc1N=C=S`: 90.6% (inactive).
Same read-out and setting: the same measure for `CC(=O)C1C(=O)C(=O)N(c2cccc([N+](=O)[O-])c2)C1=O` (configuration not stated): 104% (inactive); for `CCOc1ccc2c(c1)c(C)cc(C)[n+]2CC`: 102% (inactive).
Same read-out and setting: the same measure for `S=CN1CCCCC1`: 106% (inactive); for `Cc1nc(C)c(C(=O)O)cc1C(=O)O`: 114% (inactive); for `Cc1cc(CC(=O)NCCO)n(CCO)c(=O)c1`: 103% (inactive).
In the case of `NC(CSSCC(N)C(=O)O)C(=O)O` (configuration not stated), the growth was 2.4% (active).
`C/C(O)=C(/C=N/C(=S)Nc1ccccc1)C(=O)Nc1ccccc1C`: the growth is 100% (inactive).
Same read-out and setting: the same measure for `CC(C)(C)[Si](C)(C)OCC1OC(n2cnc3c(N)ncnc32)CC1OS(C)(=O)=O` (configuration not stated): 104% (inactive).
Still for that read-out and setting: the same measure for `NNC(=O)N/N=C1\C(=O)N(c2nccs2)C(=O)C(=O)C1c1nc2ccccc2s1` (configuration not stated): 105% (inactive); for `C(=C\c1ccncc1)/c1ccncc1`: 105% (inactive); for `CC(=O)NCNC(C)=O`: 111% (inactive).
